DRD3 agonist: agonists of human D3 dopamine receptor; P35462; max activation, %; actives 0.58% (n = 410,000); D3R DiscoveRx beta-arrestin cells, luminescence, 90 min; in the data active means max activation above about 30%
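Agonist-mode cell screen: cells plated at 1500/well and incubated overnight at 37 °C, then exposed to library compounds for 90 min at 37 °C. Detection reagent was added for 30–60 min at room temperature, and luminescence was read.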
GLP1R ag: activates the human GLP-1 receptor; Potency, µM (doses to about 45.6 µM), actives largely listed as activators; HEK293 GLP-1R CRE-luciferase, luminescence, 4-6 h; cells express a hypersensitive GLP-1R form; P43220; actives 0.007% (n = 380,000); AID 624172
Target sequence (P43220 whole entry, looked up): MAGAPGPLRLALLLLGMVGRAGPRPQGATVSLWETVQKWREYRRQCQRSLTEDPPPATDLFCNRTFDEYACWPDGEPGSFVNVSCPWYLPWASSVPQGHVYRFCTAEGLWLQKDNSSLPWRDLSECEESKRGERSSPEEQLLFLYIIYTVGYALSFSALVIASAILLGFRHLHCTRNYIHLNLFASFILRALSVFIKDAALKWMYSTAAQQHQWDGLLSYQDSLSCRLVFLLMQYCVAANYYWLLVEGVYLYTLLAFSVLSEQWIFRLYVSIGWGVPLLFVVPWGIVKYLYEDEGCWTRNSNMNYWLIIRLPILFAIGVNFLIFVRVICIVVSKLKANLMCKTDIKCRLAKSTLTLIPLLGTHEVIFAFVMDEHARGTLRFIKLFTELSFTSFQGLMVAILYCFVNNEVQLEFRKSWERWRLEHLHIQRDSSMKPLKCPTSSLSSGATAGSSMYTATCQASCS
GLP1R inv ag: inverse agonists of human GLP-1 receptor; P43220; HEK293 GLP-1R CRE-luciferase, luminescence, 24 h; GLP-1R form is constitutively active; Potency, µM (doses to about 38.3 µM), most hits filed as inhibitors; actives 1.6% (n = 410,000); AID 624417; further: nearly all actives have a fitted effect of over 55% in size
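Luminescence readout: a drop in cAMP-driven luciferase signal flags inverse agonism at a constitutively active GLP-1R stably expressed in HEK293. Compound exposure lasted 24 hr at 37 deg C, 5% CO2.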
D3 antag: D3 dopamine receptor (human) antagonism; max response, negative = inhibition, %; D3R cells, DiscoveRx beta-arrestin luminescence, antagonist mode; hits give low values; P35462; actives 2.5% (n = 360,000); in the data active means max response below about -50%; inconclusive means no clear call, values can overlap the other calls
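Cells expressing the human receptor were seeded at 1500 cells/well, incubated overnight at 37 degrees C in 5% CO2, then exposed to library compounds with dopamine controls for 90 minutes at 37 degrees C before luminescent detection.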
Each line names hits and unclear results; the compound was inactive in the other large screens. Only some compounds are listed: those with a hit (about 4.3% of all), similar ones and a draw of the others. Unless noted, the call rests on the fitted dose curve; in most records, active means well fitted curve in the direction sought with a large enough effect; inconclusive means small, poorly fitted or top-dose-only effect, or another doubt; inactive means no such curve, though single readings can be large; an effect the other way counts as inactive or inconclusive.

CC(=O)Nc1nnc(S(N)(=O)=O)s1	none
Cc1cc(C)nc(SCc2cc(=O)c(OC(=O)c3cccc([N+](=O)[O-])c3)co2)n1	DRD3 agonist 111
Cc1cc(C)cc(NC(=O)Nc2cc(S(=O)(=O)N(C)C)ccc2C)c1	GLP1R inv ag 10µM, D3 antag inconclusive
Cc1ccc(Cl)cc1N1CCN(CCCNC(=O)c2nnc(Cc3cccc(Cl)c3)o2)CC1	none (no result: GLP1R ag, D3 antag)
COCCNC(=O)C(c1ccco1)N(C(=O)Cn1nnc2ccccc21)c1ccccc1C (centres undefined)	GLP1R inv ag inconclusive
C(=C\c1ccccc1)/CN1CCN(C(c2ccnc3ccccc23)c2nnnn2C2CCCC2)CC1 (centres undefined)	none
COc1ccc(-c2cc3nc(C)cc(-c4ccc(OC)cc4)n3n2)cc1	none
CC(/C=N/NC(=O)c1cccc(F)c1)=C\c1ccccc1	GLP1R inv ag 10µM
COc1ccc(-c2nc(CN3CCN(Cc4cccc(F)c4)CC3)c(C)o2)cc1	GLP1R inv ag inconclusive
O=C(CSc1nc2nn(-c3ccccc3)c(=O)c-2c2n1CCCCC2)Nc1ccccc1[N+](=O)[O-]	none
O=C(CN1c2ccccc2Sc2ccccc21)NNC(=O)Nc1cccc(Cl)c1	GLP1R inv ag 3.55µM, D3 antag inconclusive
Cc1c(-c2nsc(NC(=O)c3ccccc3)n2)nnn1-c1ccc(C(F)(F)F)c(Cl)c1	none (no result: D3 antag)
O=c1cc(-c2ccccc2)n2c(SCc3ccc(Br)cc3)nnc2[nH]1	none (no result: GLP1R ag, D3 antag)
Cc1ccc(C(=O)NCC(=O)OCCCn2c(=O)[nH]c3ccccc32)cc1	none
CCN(CCCNC(=O)CCc1nc(-c2ccc(C)cc2)no1)c1cccc(C)c1	GLP1R inv ag 10µM
CC(=O)Nc1ccc(S(=O)(=O)N2CCN(S(=O)(=O)c3ccc(F)c(F)c3F)CC2)cc1	none
C/C=C/c1ccc(OCCCNC2CCCC2)c(OC)c1	GLP1R inv ag inconclusive, D3 antag -61
O=C(NC12CC3CC(CC(C3)C1)C2)c1ccccc1O	GLP1R inv ag 5.62µM
CCCC(c1nnnn1CC1CCCO1)N1CCN(c2nc3ccccc3s2)CC1 (centres undefined)	GLP1R inv ag inconclusive
CC(=O)CCc1ccc(OCCCCN2CCC(Cc3ccccc3)CC2)cc1	GLP1R inv ag inconclusive, D3 antag inconclusive
CCOc1ccc(C(=O)NC(=S)Nc2cccc(NC(=O)c3ccco3)c2)cc1[N+](=O)[O-]	D3 antag -69
CCOc1ccc(CCNC(=O)Cn2ncn3nc(-c4ccc(OC)cc4)cc3c2=O)cc1	none
CC(=O)c1c(C)oc2ccc(OCc3ccccc3)cc12	none
Cc1cc(Br)cn2c(Cc3cccc(Cl)c3)c(-c3ccco3)nc12	GLP1R inv ag inconclusive, D3 antag -63
CC(C)C(O)(C#CCN1CCCCC1)c1ccccc1 (centres undefined)	GLP1R inv ag inconclusive, D3 antag -71.4
CCOc1cc(/C=C2\CN(CC)C/C(=C\c3ccc(O)c(OCC)c3)C2=O)ccc1O	GLP1R inv ag 10µM, D3 antag inconclusive
CCCn1c2ccccc2c2cnn(CC(=O)Nc3cccc(C(=O)OCC)c3)c(=O)c21	none (no result: GLP1R ag, D3 antag)
COc1ccc(C(OCC(O)CNCCc2ccccc2)c2ccc(OC)cc2)cc1 (centres undefined)	GLP1R inv ag inconclusive, D3 antag -57.9
Cc1ccc(S(=O)(=O)Nc2ccc(NC(=O)Nc3ccc(F)cc3F)cc2)cc1	GLP1R inv ag 5.62µM
Cc1ccc(NS(=O)(=O)c2ccc(-n3cccn3)cc2)c(C)c1	GLP1R inv ag 10µM
COc1ccc(-c2cc3c(=O)n(CC(=O)NCCCN4CCC(Cc5ccccc5)CC4)ncn3n2)cc1	GLP1R inv ag 2.24µM, D3 antag -100.9
CCC1=Nc2cc(C(=O)NC3CCCC3)ccc2Sc2ccc(Cl)cc21	GLP1R inv ag inconclusive (no result: GLP1R ag, D3 antag)
CCC(=O)N1CCc2cc(S(=O)(=O)NC(CC(C)C)C(=O)NCc3ccc(F)cc3)ccc21 (centres undefined)	none (no result: GLP1R ag, D3 antag)
C[C@]12c3[nH]c4ccc(Cl)cc4c3CCN1C(=O)[C@@H](CC(=O)NCC13CC4CC(CC(C4)C1)C3)C[C@@H]2C(=O)N1CCOCC1	GLP1R inv ag 10µM, D3 antag -50
C/C(=N\NC(=O)c1ccc2c(c1)OCO2)c1ccc(C(=O)O)s1	none
O=C(CSc1nc(=O)n(CCCN2CCOCC2)c2c1CCC2)Nc1cccc(F)c1	none
COc1cccc(NC(=O)COC(=O)c2c(F)cccc2Cl)c1	D3 antag -61.5
Cc1ccc(C(=O)N2CCCC(C(=O)c3cc(F)ccc3F)C2)s1 (centres undefined)	none
COc1ccccc1C1CCN(Cc2c(C)[nH]c3ccccc23)CC1	GLP1R inv ag inconclusive, D3 antag -89
Cc1c(C(=O)Nc2ccc(S(=O)(=O)N(C)C3CCN(C)CC3)cc2)oc2c(Cl)cccc12	GLP1R inv ag inconclusive, D3 antag -66
Cc1ccc(CSc2nc3ccccc3cc2C=O)cc1	GLP1R inv ag 4µM

Source: PubChem BioAssay (National Center for Advancing Translational Sciences (NCATS))
